Where “and” joins values, the source holds several entries; their conditions need not be identical. Equal entries are not always repeated. Records with an inconclusive call do not appear. Calls of active or inactive are those of the source. Calls follow the shape of the dose curve; as a rule, active = well fitted curve in either direction with a large enough effect; inconclusive = small, poorly fitted or top-dose-only effect; inactive = no such curve, though single readings can be large or run the other way.
Each compound was assayed against Lysosomal alpha-glucosidase (Homo sapiens) (UniProt P10253) (assay: Confirmation of Inhibitors and Activators of Human alpha-Glucosidase From Spleen Homogenate). Conditions: alpha-glucosidase enzyme activity; series mostly up to 60.5 µM.
How it was run: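 Fluorogenic assay using human spleen homogenate (1 ug) as enzyme source with 1 mM 4-methylumbelliferyl-alpha-D-glucopyranoside, pH 5.0 citrate buffer, 40 min at 37 C. 4-MU read (Ex 365/Em 440) after NaOH/glycine stop; AC50 from Hill fits.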
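For Potency in this document: fluorescence of 4-methylumbelliferone released from a fluorogenic glucopyranoside substrate at pH 5.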
Potency is read from the fitted curve at half-maximal effect.

Potency, inactive:
O=C1CC(c2ccccc2)Cc2nc(NCc3ccco3)ncc21 (configuration not stated)
COc1cc2cc(CN(Cc3nnnn3Cc3ccccc3)CC3CCCO3)c(=O)[nH]c2cc1OC (configuration not stated)
N#Cc1ccc(S(=O)(=O)N2CCOCC2)cc1
COc1ccc(-c2nnc(NC(=O)CSc3ccc(Cl)cc3)s2)cc1
CSc1ccccc1NC(=O)CN(C)CC(=O)NCc1ccccc1
COc1ccc(C#Cc2c[nH]c(=O)c3cncnc23)cc1OC
O=C(Cc1ncc(C(F)(F)F)cc1Cl)NCCc1ccccc1
CC1(C)CC(=O)c2cc(C(=O)NCc3ccco3)c(=O)n(-c3ccc(Cl)cc3)c2C1
C(=C\c1ccc2ccccc2n1)/c1ccc2c(c1)OCO2
OCCNc1nc(-c2cccs2)nc2ccccc12
O=C(Nc1cc(S(=O)(=O)N2CCOCC2)ccc1N1CCCC1)c1cc(=O)[nH]c2ccccc12
O=C(O)Cc1sc(-c2cc3ccccc3oc2=O)nc1-c1ccc(-c2ccccc2)cc1
CCCCCCc1cc2cc(C(=O)NC)c(=N)oc2cc1O
CCCN1CNc2c(c(=O)[nH]c(=S)n2CCC(C)(C)C)C1
Cc1ccc(-c2nc(-c3cc4cc(Cl)ccc4oc3=O)sc2C)cc1

Potency, active:
COc1ccc(N2CCN(S(=O)(=O)c3ccc4c(c3)CC(=O)N4)CC2)cc1 18.8 µM [inhibitor]
CC(=O)c1ccc(N2CCN(S(=O)(=O)c3cc4c(cc3Cl)NC(=O)C4)CC2)cc1 1.83 µM [inhibitor] and 5.17 µM [inhibitor]

— PubChem BioAssay AID2113 (National Center for Advancing Translational Sciences (NCATS), 2009)
